Screens: PubChem, several laboratories
A3G deaminase = inhibitors of human APOBEC3G DNA deaminase; hit rate 0.28% among 330,000; AID 493012; Q9HC16; recombinant A3G, ssDNA deamination FAM/TAMRA fluorescence; inhibition, % at 20 µM;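 active means inhibition of at least 40% at 20 µM, with no more than 30% in the related APOBEC3A deaminase screen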;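 further: plate controls were DMSO wells with A3G for no effect and wells lacking A3G enzyme for full effect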
VLA-4 inh = inhibition in a human VLA-4 binding assay; hit rate 0.2% among 330,000; inhibition, % (about 7 µM as worked out from the volumes in the protocol); AID 2557; VLA-4 expressing cells, ligand binding flow cytometry; P13612; in the data active means inhibition above about 50%
GRK2 inh = human GRK2 inhibition via aptamer displacement; inhibition of aptamer binding, % at 10 µM; AID 488847; P25098; hit rate 0.59% among 330,000; bead flow cytometry, FAM-aptamer displacement from GRK2;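 active means inhibition of aptamer binding above 40%, roughly 3 SD of noise, on plates passing a quality check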;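 further: median bead fluorescence of bound FAM aptamer so fluorescent compounds give negative values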
Target sequence (P25098 whole entry, looked up): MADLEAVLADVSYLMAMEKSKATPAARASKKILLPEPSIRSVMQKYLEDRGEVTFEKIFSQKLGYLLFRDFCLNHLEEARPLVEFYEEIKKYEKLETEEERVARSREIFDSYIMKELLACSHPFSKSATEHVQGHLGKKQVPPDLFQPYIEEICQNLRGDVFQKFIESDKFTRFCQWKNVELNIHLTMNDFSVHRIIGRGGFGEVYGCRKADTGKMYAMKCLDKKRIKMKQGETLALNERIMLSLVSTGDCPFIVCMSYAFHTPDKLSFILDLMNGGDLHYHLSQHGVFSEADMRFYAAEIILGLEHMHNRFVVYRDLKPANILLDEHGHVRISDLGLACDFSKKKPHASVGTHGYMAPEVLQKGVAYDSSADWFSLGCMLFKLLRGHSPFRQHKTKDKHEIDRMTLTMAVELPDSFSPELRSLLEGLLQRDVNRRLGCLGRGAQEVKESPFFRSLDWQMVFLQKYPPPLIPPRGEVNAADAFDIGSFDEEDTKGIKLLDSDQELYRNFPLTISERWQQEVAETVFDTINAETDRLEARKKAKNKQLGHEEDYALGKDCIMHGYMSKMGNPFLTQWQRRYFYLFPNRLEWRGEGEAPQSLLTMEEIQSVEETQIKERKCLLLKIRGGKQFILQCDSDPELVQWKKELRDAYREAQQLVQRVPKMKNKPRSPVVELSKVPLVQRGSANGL
APOBEC3A inh = inhibitors of human APOBEC3A DNA deaminase | inhibition, % at 20 µM | recombinant A3A, FAM/TAMRA ssDNA deamination fluorescence | hit rate 0.41% among 330,000 | AID 493011 | P31941;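 active means at least 40% inhibition at 20 µM here, with at most 30% in a related deaminase screen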;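 further: plate controls were A3A with DMSO for no effect and wells lacking A3A enzyme for full effect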
APOBEC3A confirm = APOBEC3A (human) deaminase inhibition, confirmed; shares compounds with APOBEC3A inh; recombinant A3A, ssDNA deaminase UDG fluorescence assay; inhibition, % at 20 µM; hit rate 63% among 1,400; AID 493151;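 active means inhibition reaching a set limit, 80% of the first screen's cutoff, at 20 µM in any replicate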;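 further: plate controls were DMSO wells with A3A for no effect and wells lacking A3A enzyme for full effect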
UDG A3A counter = counter-screen for APOBEC3A inhibitors: UDG; shares compounds with APOBEC3A inh; UDG counterscreen, FAM/TAMRA uracil oligo fluorescence; inhibition, % at 20 µM; 1,000 tested, under 10 active; AID 504714; call rule not given here
* hit, by the source's call; i = inactive; / = no result shown. This is a sample that favours compounds with a hit; in the whole collection about 1.4% have one here.

SMILES | A3G deaminase | VLA-4 inh | GRK2 inh | APOBEC3A inh | APOBEC3A confirm | UDG A3A counter
COC(C(=O)Nc1ccc(Cl)cc1C)c1ccccc1 (stereo not drawn) | 12 | -9 | 0 | 53* | 12 | /
O=[N+]([O-])c1ccc(C(O)C[n+]2ccccc2)cc1 (stereo not drawn) | 19 | 7 | / | 91* | 71* | -2
CCCC(C(=O)Nc1ccc(C)c(S(=O)(=O)N2CCOCC2)c1)c1ccccc1 (stereo not drawn) | -6 | 7 | 2 | -2 | / | /
CSc1ccccc1NC(=O)c1cc(-c2ccco2)on1 | 1 | 5 | 0 | 3 | / | /
C[n+]1ccccc1/C=C/c1ccc([N+](=O)[O-])cc1 | 23 | -5 | 0 | 57* | 62* | /
C1=C(c2sc3ccccc3c2-c2ccc(OCCN3CCOCC3)cc2)CCCC1 | -7 | 18 | 0 | -4 | / | /
CCCCC1CCC(C(=O)OC(C)C(=O)Nc2ccc(NC(C)=O)cc2)CC1 (stereo not drawn) | 16 | -1 | 0 | 49* | 5 | /
Cc1ccc(OCCN2CCN(c3nc(NCc4ccco4)c4ccccc4n3)CC2)cc1 | 1 | 3 | 0 | 0 | / | /
C[N+]12CCCCC1[C@@H](CO)CCC2 (stereo partly drawn) | 22 | 3 | 1 | 56* | 71* | 2
O=C(Nc1ccc(Cl)cc1)Nc1ccc(S(=O)(=O)Nc2ncccn2)cc1 | -8 | 23 | 2 | -1 | / | /
CC(C)CN1C(=O)NC(NC(=O)c2cccnc2)(C(F)(F)F)C1=O (stereo not drawn) | -2 | 21 | 2 | -1 | / | /
CC(OC(=O)CCCN=C1NS(=O)(=O)c2ccccc21)C(=O)NC1CCCCC1C (stereo not drawn) | 12 | 2 | 0 | 51* | 2 | /
Cc1ccc(/C=C2\SC(N)=NC2=O)s1 | -2 | -2 | 0 | 56* | -2 | -2
O=C(CSc1nnc(C2CC2)n1-c1ccccc1)NCc1ccco1 | -2 | -4 | 0 | -1 | / | /
CC(=O)Nc1ccc(NC(=O)C(C)OC(=O)c2cccc(S(=O)(=O)N3CCCC3)c2)cc1 (stereo not drawn) | 16 | 22 | 2 | 42* | 6 | /
CCCCn1c(N)c(N(CCOC)C(=O)c2cc(-c3ccco3)nc3ccccc23)c(=O)[nH]c1=O | 18 | -5 | 21 | 42* | 30* | -1
CSCc1ccc(C(=O)NC(C)c2ccc(-n3ccnc3)cc2)cc1 (stereo not drawn) | -7 | 1 | 0 | -5 | / | /
COc1ccc(C(=O)NC2CCCc3c2cnn3-c2ccccc2F)cc1OC (stereo not drawn) | -7 | 6 | 4 | -4 | / | /
CN(C)/C=C(/C(=O)c1ccc(Cl)c(Cl)c1)S(C)(=O)=O | -4 | 12 | 1 | -2 | / | /
COCCCN1Cc2cccc(C(=O)O)c2C1=O | 0 | -8 | 1 | 1 | / | /
COc1ccccc1OC(=O)CCN1c2ccccc2Sc2ccccc21 | -5 | 0 | 0 | -1 | / | /
O=[N+]([O-])c1ccc(Cl)c2c1C1C=CCC1C(c1ccccn1)N2 (stereo not drawn) | 13 | -4 | 1 | 14 | / | /
CCC(Oc1ccccc1OC)C(=O)Nc1ccc2c(c1)OCCO2 (stereo not drawn) | / | 2 | 0 | / | 57* | /
Cc1c(C(=O)OC(C)C(C)C[N+](C)(C)C)oc2ccccc12 (stereo not drawn) | 24 | 9 | 3 | 83* | 81* | -3
N#CC1=C(N)N(c2ccccc2)C2=C(C(=O)CCC2)C1c1ccsc1 (stereo not drawn) | -1 | 0 | 0 | -1 | / | /
SMILES | A3G deaminase | VLA-4 inh | GRK2 inh | APOBEC3A inh | APOBEC3A confirm | UDG A3A counter
Cn1c(=O)n(C)c2cc(C(=O)O)ccc21 | -3 | 7 | 0 | 60* | -61 | 2
CCOc1ccc(-c2nc(=S)[nH][nH]2)cc1 | 30 | 2 | 3 | -7 | / | /
CN(C)/C=C(/C(=O)c1ccc(Cl)cc1)S(C)(=O)=O | 5 | 9 | 0 | 43* | 1 | /
O=C(Nc1ccc(-c2ccccc2)cc1)c1ccco1 | 22 | 7 | 0 | 42* | 26 | /
O=C(CSc1ncn(-c2ccccc2)n1)Nc1ccc2c(c1)OCO2 | 12 | 11 | 1 | 46* | 11 | /
CN1CCN(/N=C/c2ccc(Cl)c(Cl)c2)CC1 | -1 | 8 | 0 | 0 | / | /
COc1cc(C(=O)NNC(=O)c2ccco2)cc(OC)c1OC | -8 | -2 | 3 | -3 | / | /
O=C(CSc1nc2sc3c(c2c(=O)n1-c1ccccc1)CCCC3)NCc1ccco1 | -6 | -9 | 0 | 2 | / | /
CC(C)c1nnc(NC(=O)c2ccc3ccccc3c2)s1 | -11 | 14 | 19 | -4 | / | /
O=C1CC/C=C\C[C@@H](CC(=O)N(CCO)Cc2ccccc2)C(=O)N[C@H](Cc2c[nH]c3ccccc23)CO1 | -11 | 8 | 0 | -4 | / | /
COCCNc1nc(CSc2ccccc2)nc2sc(C)c(C)c12 | 0 | 34 | 0 | -3 | / | /
C=CCNC(=O)c1c(-c2c(F)cccc2Cl)noc1C | -6 | -1 | 0 | -8 | / | /
CCOC(=O)COc1ccc(Br)cc1/C=C1\SC(N)=NC1=O | 6 | 17 | 0 | 53* | 50* | -5
COc1ccc(NC(=O)C2CCCN(C(=O)Nc3cccc(OC)c3)C2)cc1 (stereo not drawn) | 0 | -6 | 0 | -1 | / | /
COC(=O)c1c(-c2c(Cl)cccc2Cl)noc1NC(=O)N(C)C | -9 | 3 | 0 | -3 | / | /
CC[n+]1ccccc1/C=C1\Sc2ccc(C)cc2N1C | 24 | -389 | 2 | 54* | 84* | -3
Cc1cccc(Nc2nn3c(=O)c4ccccc4nc3s2)c1 | 8 | -11 | 0 | 46* | 22* | 1
O=C(NCCCN1CCOCC1)c1coc2ccccc2c1=O | -3 | -9 | 3 | -3 | / | /
O=[N+]([O-])c1ccc(C[n+]2cccc3ccccc32)cc1 | 3 | 0 | 0 | 43* | 53* | -2
CCN(CC(=O)Nc1c(F)cccc1F)C(=O)CNC(=O)c1ccc2ccccc2c1 | -1 | 14 | 0 | -4 | / | /
